Screening data: PubChem BioAssay, National Center for Advancing Translational Sciences (NCATS)
Most compounds without a hit are left out; they make up all but 20% or so of the library.
Pf growth 48h = Primary qHTS for delayed death inhibitors of the malarial parasite plastid, 48 hour incubation; P. falciparum luciferase growth in erythrocytes, 48 h; Potency, µM (highest dose often 28.7 µM), usual class: inhibitors; 5.9% of 310,000 active
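Erythrocytes infected with P. falciparum carrying an integrated firefly luciferase reporter (2% hematocrit, 0.1% parasitemia final) were exposed to compounds in RPMI 1640 with 0.5% Albumax at 37 C, 5% CO2. Growth inhibition was scored as reduced luminescence.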
CHX counter = Cycloheximide Counterscreen for Small Molecule Inhibitors of Shiga Toxin. cell reporter, cycloheximide protein synthesis inhibition counterscreen. max response, %. 12% of 300,000 active. AID 2314, 2010; in the data active = max response mostly above about 13%, no sharp cut-off; inactive = mostly below about 14%; also: read at 38.3 µM for the half of the compounds with a filed dose
Shiga toxin inh = A qHTS for Small Molecule Inhibitors of Shiga Toxin; Vero cells, Shiga toxin protein synthesis inhibition reporter; inhibition, % at 38.7 µM; 9.2% of 290,000 active; in the data active = inhibition mostly above about 28%, no sharp cut-off; inactive = mostly below about 43%
HCMV inh = qHTS Assay for inhibitors of the human cytomegalovirus (HCMV) | activity change, negative = inhibition, % at 57.5 µM | HFF cells, HCMV-luciferase reporter, 72 h; stronger effect = lower value | AID 1259415, 2018 | 4.5% of 410,000 active; in the data active = activity change below about -60%; inconclusive = no clear call, values can overlap the other calls; inactive = above about -39%
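Luciferase read-out from HCMV-luciferase-infected HFFs (MOI 1 PFU/cell) 72 h post infection at 37C; compounds added after 16 h cell attachment; activity normalized between buffer-only basal and Salinomycin (10uM) inhibitor controls.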
Pf growth 96h = Primary qHTS for delayed death inhibitors of the malarial parasite plastid, 96 hour incubation; P. falciparum luciferase reporter growth, 96 h; Potency, µM (series often up to 28.7 µM), actives largely listed as inhibitors; 6.9% of 320,000 active; AID 504834, 2011
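96 h incubation, 37 C, 5% CO2, of luciferase-reporter P. falciparum-infected RBCs (2% hematocrit, 0.05% parasitemia final) with test compounds; endpoint luminescence.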
Hits are given with their value; n = inactive; u = inconclusive; x = no result shown. Unless noted, calls follow the shape of the dose curve; as a rule, active = well fitted inhibition curve with a large enough effect; inconclusive = small, poorly fitted or top-dose-only effect, or another doubt; inactive = no such curve, though single readings can be large or run the other way.

SMILES | Pf growth 48h | CHX counter | Shiga toxin inh | HCMV inh | Pf growth 96h
COc1ccc(Cc2nc(-c3ccccn3)no2)cc1 | n | 41 | n | n | n
CCOc1ccc(N(CC(=O)N2CCCC2)S(=O)(=O)c2ccc(F)cc2)cc1 | n | n | n | n | n
Cc1cccc(/C=N/Nc2nncc3ccccc23)c1 | n | 24.1 | 47.3 | n | n
COc1cccc(CC(=O)Nc2ccc3nc(N4CCC(C)CC4)cc(C)c3c2)c1 | x | x | x | n | x
COc1ccc(NC(=O)N2CCCC(CCC(=O)N(C)CCc3ccccn3)C2)cc1 (stereo not given) | n | 29.6 | 90.5 | n | n
COc1ccc(S(=O)(=O)N2CCC(C(=O)Nc3ccc(Oc4ccccc4)cc3)CC2)cc1 | x | x | x | n | x
CCc1nc2ccc(C(=O)NCCCn3ccnc3)cn2c1N(C)Cc1nccs1 | x | x | x | n | x
Cc1c(C(=O)O)cccc1-c1ccc(/C=N/n2cnnc2)o1 | x | 28.1 | n | n | n
O=C(CCN1C(=O)C2C3C=CC(C4CC34)C2C1=O)OCC(=O)c1ccccc1 (stereo not given) | n | n | n | -82.8 | u
CC[C@@H]1/C=C(\C)C[C@H](C)C[C@H](OC)[C@H]2O[C@@](O)(C(=O)C(=O)N3CCCC[C@H]3C(=O)O[C@H](/C(C)=C/[C@@H]3CC[C@H](Cl)[C@H](OC)C3)[C@H](C)[C@@H](O)CC1=O)[C@H](C)C[C@@H]2OC | n | x | x | x | n
COc1cccc(S(=O)(=O)NCc2ccc3c(c2)OCO3)c1 | x | n | n | n | n
Cc1ccc(OCC(=O)Nc2ccc(F)cc2)cc1 | n | 46.6 | 39.9 | n | x
COc1ccc(-n2cnc3cc(NS(=O)(=O)c4ccc(C)cc4)ccc32)cc1 | x | n | n | x | u
CCCCCCc1nnc(NC(=O)OCC)s1 | n | n | n | n | n
COc1cc(C2c3c(oc4ccc(F)cc4c3=O)C(=O)N2Cc2ccc3c(c2)OCO3)ccc1O (stereo not given) | x | x | x | n | x
Cc1ccc(C(=O)c2cn[nH]c2-c2cc(Cl)ccc2O)cc1 | n | n | n | n | u
CCOC(=O)/C=c1/s/c(=C\c2c(OC)ccc3ccccc23)c(=O)n1CC(=O)NCC1CCCO1 (stereo not given) | x | x | x | -87 | x
COc1cccc(-c2ccc3c(c2)N(Cc2cccc(F)c2)C(=O)C(C)S3)c1 (stereo not given) | x | x | x | n | x
COc1ccccc1CNc1ccc2c(c1)CCC2 | u | 32 | x | n | u
COc1cc(-c2nc3cc(C)ccn3c2NC2CCCCC2)ccc1-c1ccc(C(C)=O)cc1 | 5.2µM | x | x | -94 | 10µM
CN=C1S/C(=C\c2ccc(N3CCOCC3)cc2C)C(=O)N1C | n | n | n | n | n
CC(=O)Oc1ccc(/C=C2/C(=O)N(c3ccccc3)N=C2C)cc1 | n | n | n | n | n
S=C(Nc1cc(Cl)cc(Cl)c1)N1CCN(c2ccccn2)CC1 | n | n | n | n | n
c1ccc(-c2ccccn2)nc1 | n | n | n | n | n
O=C1/C(=C/c2cccnc2)CCC/C1=C\c1cccnc1 | 10.4µM | n | n | -101.3 | 13.1µM
SMILES | Pf growth 48h | CHX counter | Shiga toxin inh | HCMV inh | Pf growth 96h
N#C/C(=C\c1ccc(Cl)cc1)c1nc(-c2cc3c(ccc4ccccc43)oc2=O)cs1 | x | x | x | n | x
COc1ccc2c3c1OC1C(=O)CC[C@@]4(O)[C@@H](C2)N(C)CC[C@]314 (stereo not given in full) | x | x | x | -80 | x
COc1ccc(-c2csc(N(CCCN(C)C)C(=O)c3cccs3)n2)cc1 | u | n | n | n | u
Cc1ncc(CSc2nc3ccccc3[nH]2)c(N)n1 | n | n | n | n | n
COc1ccc(Br)cc1/C=N/NC(=O)c1ccc(COc2ccc3c(c2)CCC3)o1 | u | n | n | n | n
Cc1ccc(CSc2nnc(-c3ccco3)o2)cc1 | x | 33 | 107 | n | n
Cc1cccc(C)c1NC(=O)CN(C)C(=O)c1ccccc1Sc1ccccc1C#N | 9.28µM | x | x | n | u
O=C(CN(CCc1ccccc1)S(=O)(=O)c1ccccc1)NCc1ccc(Cl)cc1 | x | x | x | n | x
CCOC(=O)[C@@H]1[C@H]2COc3cc(OC)ccc3[C@H]2N2C(=O)N(c3ccc(C)cc3)C(=O)[C@@]12C | u | n | n | -75.2 | u
O=C(Nc1ncccn1)c1ccc(C(F)(F)F)cc1 | n | n | n | n | n
CC(C)C1=CC2=CCC3C(C)(C(=O)O)CCCC3(C)C2CC1 (stereo not drawn) (tested in a mixture with another compound) | u | n | n | x | u
CCn1c(SCC(=O)OC2CCCCC2)nnc1-c1ccncc1 | n | n | n | n | u
CC(=O)N1CCc2c(sc3c2c(=O)n(CCc2ccccc2)c(=O)n3Cc2ccc(Cl)cc2)C1 | x | x | x | -106 | x
CC1CCCN(S(=O)(=O)c2ccc(C(=O)Nc3ccccc3-c3nc4ccccc4[nH]3)cc2)C1 (stereo not given) | 1.5µM | n | n | n | u
